Bioassay records as filed in PubChem.
TrxR1 inh – blocks rat thioredoxin reductase 1; O89049; recombinant rTrxR1, NADPH fluorescence consumption, selenite substrate; Potency, µM (top dose mostly 114 µM), without a hit: at the highest dose activity change, negative = inhibition, usual class: inhibitors; 390,000 tested, 1% active; further: nearly all actives have a fitted effect of over 65% in size
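Rat TrxR1 (90 nM in the dispensed reagent) was pre-reduced with 400 uM NADPH for 5 min at room temperature, then incubated with compound for 15 min. After 400 uM selenite was added, NADPH fluorescence (Ex 340/Em 450 nm) was followed for 8 min.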
GALK inhibitor – galactokinase (human) inhibition; Potency, µM (highest dose often 57.5 µM), inactives show top-dose activity change, negative = inhibition, most hits filed as inhibitors; Purified GALK, Kinase-Glo residual ATP luminescence; 270,000 tested, 0.007% active
Target sequence (P51570 whole entry, looked up): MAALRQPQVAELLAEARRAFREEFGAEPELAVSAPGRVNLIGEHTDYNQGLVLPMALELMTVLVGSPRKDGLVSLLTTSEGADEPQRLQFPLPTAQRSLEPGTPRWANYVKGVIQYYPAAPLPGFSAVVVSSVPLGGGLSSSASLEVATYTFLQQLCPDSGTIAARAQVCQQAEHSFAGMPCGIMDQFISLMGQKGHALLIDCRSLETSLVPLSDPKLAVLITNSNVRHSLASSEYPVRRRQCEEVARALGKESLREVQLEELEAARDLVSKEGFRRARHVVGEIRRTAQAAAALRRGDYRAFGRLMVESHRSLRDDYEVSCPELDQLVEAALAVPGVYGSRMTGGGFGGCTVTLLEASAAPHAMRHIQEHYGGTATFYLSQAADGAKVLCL
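Galactose (100 uM) and ATP (35 uM) were turned over by 5 nM GALK for 1 h at RT. Kinase-Glo Plus then converted the remaining ATP into a luminescent signal.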
TrxR1 substrate – is turned over as a substrate by rat TrxR1; purified TrxR1 substrate turnover, NADPH consumption readout; 390,000 tested, 0.01% active; O89049; Potency, µM (titrated, usually from 114 µM), without a hit: at the top dose activity change, negative = substrate turnover; further: nearly all actives have a fitted effect of over 50% in size
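Rat TrxR1, dispensed at 90 nM, was prereduced with 400 uM NADPH (final) for 5 min at ~22 deg C, then incubated with compound 15 min before 400 uM selenite. A first-read NADPH fluorescence drop versus no-compound background flagged substrates.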
NPSR antagonist – antagonists of human neuropeptide S receptor cAMP signaling; Q6W5P4; 220,000 tested, 1% active; AID 1461; CHO-NPSR cells, cAMP TR-FRET, antagonist mode; Potency, µM (top dose mostly 38.3 µM), inactives show at the top dose activity change, negative = inhibition, actives largely listed as inhibitors; further: nearly all actives have a fitted effect of over 50% in size
Starred values were filed as active, the others as inactive; [ ] = dose if it differs, or a comment. This is a sample that favours compounds with a hit; in the whole collection about 1.2% have one here. The call rests on the fitted dose curve; in most records, active means well fitted curve in the direction sought with a large enough effect; inconclusive means small, poorly fitted or top-dose-only effect, or another doubt; inactive means no such curve, though single readings can be large; an effect the other way counts as inactive or inconclusive. On the % scale 0 is the no-effect control and ±100 the full control effect; potency means the concentration at half of the fitted maximal effect.

For COc1ccc(N(Cc2ccccc2)C(=O)c2nc(S(C)(=O)=O)ncc2Cl)cc1 the results were TrxR1 inh 1µM* and TrxR1 substrate 7%.
`CCOc1cc(Br)cc(C2NC(=O)c3c(sc4c3CCN(C)C4)N2)c1O` (stereo unspecified) gave TrxR1 inh -17% and TrxR1 substrate 12%.
For N#Cc1ccsc1NC(=O)CCS(=O)(=O)c1ccccc1 the results were TrxR1 inh 3.2µM*, GALK inhibitor -1% and TrxR1 substrate 2%.
`CN(C)CCCN(C(=O)CCOc1ccccc1)c1nc2ccc(F)cc2s1` gave TrxR1 inh 0.63µM*, GALK inhibitor 0%, TrxR1 substrate -3% and NPSR antagonist 15%.
For Cc1ccc(-c2onc(C)c2C)cc1S(=O)(=O)NCc1ccc(N(C)C)cc1 the results were TrxR1 inh -5%[57.1 µM] and TrxR1 substrate -3%[57.1 µM].
For O=C1/C(=C/c2ccccn2)COc2ccccc21 the results were TrxR1 inh 22µM*, GALK inhibitor 0%, TrxR1 substrate -14%[57.1 µM] and NPSR antagonist 16%.
For O=C(CC(Nc1ccc(Cl)cc1)C(=O)O)c1ccccc1 (stereo unspecified) the results were TrxR1 inh 28µM*, GALK inhibitor 0%, TrxR1 substrate -3% and NPSR antagonist 4%[46.1 µM].
For Nc1nc(-c2ccccc2)c(CCCOc2ccc(NC(=O)CBr)cc2)c(=O)[nH]1 the results were TrxR1 inh 45µM* and TrxR1 substrate -5%.
`O=C(c1cc(-c2ccco2)nn1-c1cccc(Cl)c1)N1CCCCC1` gave TrxR1 inh 14µM*, GALK inhibitor 0%, TrxR1 substrate 11% and NPSR antagonist inconclusive.
For COc1ccc(CNC(=O)C(c2ccncc2)N(C(=O)Cc2cccs2)c2ccccc2)cc1 (stereo unspecified) the results were TrxR1 inh 9%[57.1 µM], GALK inhibitor 1%, TrxR1 substrate 8%[57.1 µM] and NPSR antagonist 6%.
Screening CCc1cc2c(=O)c(-c3nc4ccccc4[nH]3)coc2c(CN2CCCCC2C)c1O (stereo unspecified) returned TrxR1 inh 12%, GALK inhibitor -3%, TrxR1 substrate 2% and NPSR antagonist 20%[7.67 µM].
Nc1c(N=Nc2ccc([N+](=O)[O-])cc2)c(S(=O)(=O)O)cc2cc(S(=O)(=O)O)c(/C=C/c3ccccc3)c(O)c12 was read as TrxR1 inh 19% and TrxR1 substrate -15%.
COc1ccccc1CC(=O)NO was read as TrxR1 inh 9% and TrxR1 substrate 16%.
`CCCN=C1N/C(=C\c2ccco2)C(=O)N1c1ccccc1` gave TrxR1 inh -36%, GALK inhibitor -5%, TrxR1 substrate -14% and NPSR antagonist -7%[46.1 µM].
Cc1ccc([C@@H]2C3COCC=C3C(C#N)=C(N)C2(C#N)C#N)o1 (stereo partly specified) was read as TrxR1 inh 7.9µM*, GALK inhibitor 8%, TrxR1 substrate 19% and NPSR antagonist -12%[46.1 µM].
O=C(COc1ccc(F)cc1F)N1CCCCCCC1 was read as TrxR1 inh -2%[57.1 µM], GALK inhibitor 4% and TrxR1 substrate 7%[2.29 µM].
For O=C(COC(=O)Cc1ccc(F)cc1)NCc1ccco1 the results were TrxR1 inh -1%, GALK inhibitor -6%, TrxR1 substrate 3% and NPSR antagonist 10%.
Screening CC(=O)NNC(=S)NC(=O)c1cccc([N+](=O)[O-])c1 returned TrxR1 inh 50µM*, GALK inhibitor 0%, TrxR1 substrate 5% and NPSR antagonist 7%.
For COc1cc2c(NC3CCN(C(C)C)CC3)nc(N3CCCN(C)CC3)nc2cc1OCCCN1CCCC1 the results were TrxR1 inh inconclusive and TrxR1 substrate 44%.
`O=C([C@H](Cc1ccccc1)N1C(=O)c2ccccc2C1=O)N1CCOCC1` gave TrxR1 inh 3%, GALK inhibitor 1% and TrxR1 substrate 1%.
Screening CCOC(=O)C1CCCN(c2ccc(NC(=O)c3snc4c(=O)[nH]cnc34)cc2)C1 (stereo unspecified) returned TrxR1 inh 0%, GALK inhibitor 0%, TrxR1 substrate -7% and NPSR antagonist 16µM*.
Cc1ccc(N=Cc2nc(-c3ccco3)oc2O)cc1 was read as TrxR1 inh -33%, GALK inhibitor 10%, TrxR1 substrate 8% and NPSR antagonist -25%[46.1 µM].
Screening COC(=O)C1Cc2ccccc2CN1C(=O)CCl (stereo unspecified) returned TrxR1 inh 14µM*, GALK inhibitor 1%, TrxR1 substrate 7%[57.1 µM] and NPSR antagonist -4%.
